According to the supplement of paper PMC10849652:
Targets with a hit are over-represented here; the source holds about 8,800 in all. About 0.5% of all pairs of compound and target were hits.

How the values were obtained:
Test in all cases: log2 fold change, soluble protein after heating vs DMSO (PISA); higher = thermal stabilisation; K562 lysate, 10 uM; active = over 0.2 and 3.5 SD of the protein, either way, in both replicates (recomputed)
ibrutinib = compound: C=CC(=O)N1CCC[C@@H](n2nc(-c3ccc(Oc4ccccc4)cc3)c3c(N)ncnc32)C1 [ibrutinib]
In short: (§1)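 Dounce homogenisation of K562 pellets in PBS pH 7.4 with 1 mM MgCl2 produced a crude extract, used at 1 mg/mL protein. Exposure to 10 μM compound lasted 30 min, and aliquots were then heated for 3 min across 48°C-58°C, pooled and brought to 0.5% NP-40 at 4°C. The supernatant after 21,000xg for 90 min was quantified by TMTpro 16plex LC-MS/MS with channel sums equalised. Duplicate values are given as log-two fold change in thermal stability relative to solvent controls.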

[1] = compound: CC(=O)c1cnc2ccc(-c3cc(Cl)c(O)c(Cl)c3)nc2c1N[C@H]1CC[C@H](CN(C)C)CC1
In short: as §1

ralimetinib = compound: CC(C)(C)Cn1c(N)nc2ccc(-c3[nH]c(C(C)(C)C)nc3-c3ccc(F)cc3)nc21 [ralimetinib]
In short: as §1

[2] = compound: CC(C)(O)CC(=O)NCCn1ccc2ncnc(Nc3ccc(Oc4cccc(C(F)(F)F)c4)c(Cl)c3)c21
In short: as §1

[3] = compound: CC(C)C1=C2N=C(C=C(N2N=C1)NCC3=CC=CC=C3)NCCCCCCN
In short: as §1

[4] = compound: CC1=C(C(CC(=O)N1)C2=CC=C(C=C2)C(F)(F)F)C(=O)NC3=C(C=C4C(=C3)C=NN4)F
In short: as §1

[5] = compound: CC1=C(C2=C(C=C1)C(=O)C3=CC=CC=C3N2CCCN)C
In short: as §1

[6] = compound: CC1=C(C=C(C=C1)NC(=O)C2=CC(=CC=C2)C(C)(C)C#N)NC3=CC4=C(C=C3)N=CN(C4=O)C
In short: as §1

[7] = compound: CC1=C(C=C(C=C1)NC(=O)C2=CC(=CC=C2)N(C)C)NC(=O)C3=CC=C(C=C3)O
In short: as §1

[8] = compound: CC1=CC=C(C=C1)SC2=C3C=C(SC3=CN=C2)C(=O)N
In short: as §1

Sequence of UniProt P48059 (P48059 whole entry, looked up): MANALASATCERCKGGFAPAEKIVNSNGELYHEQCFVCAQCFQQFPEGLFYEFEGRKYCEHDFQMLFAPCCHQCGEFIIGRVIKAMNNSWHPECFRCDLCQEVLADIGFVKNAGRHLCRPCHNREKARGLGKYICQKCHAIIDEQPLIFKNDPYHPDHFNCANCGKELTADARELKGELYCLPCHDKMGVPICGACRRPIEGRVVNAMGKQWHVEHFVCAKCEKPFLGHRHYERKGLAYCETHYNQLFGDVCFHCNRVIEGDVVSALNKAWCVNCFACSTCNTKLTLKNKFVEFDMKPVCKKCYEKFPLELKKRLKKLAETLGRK
Sequence of UniProt Q16539 (Q16539 whole entry, looked up): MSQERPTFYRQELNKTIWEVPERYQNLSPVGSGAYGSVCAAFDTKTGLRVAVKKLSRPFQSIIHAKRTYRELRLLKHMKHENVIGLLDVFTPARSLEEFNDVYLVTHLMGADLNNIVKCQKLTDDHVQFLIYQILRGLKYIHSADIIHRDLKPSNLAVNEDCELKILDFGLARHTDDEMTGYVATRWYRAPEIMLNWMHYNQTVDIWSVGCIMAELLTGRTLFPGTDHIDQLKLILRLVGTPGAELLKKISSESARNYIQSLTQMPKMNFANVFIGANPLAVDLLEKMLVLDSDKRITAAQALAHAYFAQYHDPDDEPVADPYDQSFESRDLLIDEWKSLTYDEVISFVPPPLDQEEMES
Sequence of UniProt P27816 (P27816 whole entry, looked up): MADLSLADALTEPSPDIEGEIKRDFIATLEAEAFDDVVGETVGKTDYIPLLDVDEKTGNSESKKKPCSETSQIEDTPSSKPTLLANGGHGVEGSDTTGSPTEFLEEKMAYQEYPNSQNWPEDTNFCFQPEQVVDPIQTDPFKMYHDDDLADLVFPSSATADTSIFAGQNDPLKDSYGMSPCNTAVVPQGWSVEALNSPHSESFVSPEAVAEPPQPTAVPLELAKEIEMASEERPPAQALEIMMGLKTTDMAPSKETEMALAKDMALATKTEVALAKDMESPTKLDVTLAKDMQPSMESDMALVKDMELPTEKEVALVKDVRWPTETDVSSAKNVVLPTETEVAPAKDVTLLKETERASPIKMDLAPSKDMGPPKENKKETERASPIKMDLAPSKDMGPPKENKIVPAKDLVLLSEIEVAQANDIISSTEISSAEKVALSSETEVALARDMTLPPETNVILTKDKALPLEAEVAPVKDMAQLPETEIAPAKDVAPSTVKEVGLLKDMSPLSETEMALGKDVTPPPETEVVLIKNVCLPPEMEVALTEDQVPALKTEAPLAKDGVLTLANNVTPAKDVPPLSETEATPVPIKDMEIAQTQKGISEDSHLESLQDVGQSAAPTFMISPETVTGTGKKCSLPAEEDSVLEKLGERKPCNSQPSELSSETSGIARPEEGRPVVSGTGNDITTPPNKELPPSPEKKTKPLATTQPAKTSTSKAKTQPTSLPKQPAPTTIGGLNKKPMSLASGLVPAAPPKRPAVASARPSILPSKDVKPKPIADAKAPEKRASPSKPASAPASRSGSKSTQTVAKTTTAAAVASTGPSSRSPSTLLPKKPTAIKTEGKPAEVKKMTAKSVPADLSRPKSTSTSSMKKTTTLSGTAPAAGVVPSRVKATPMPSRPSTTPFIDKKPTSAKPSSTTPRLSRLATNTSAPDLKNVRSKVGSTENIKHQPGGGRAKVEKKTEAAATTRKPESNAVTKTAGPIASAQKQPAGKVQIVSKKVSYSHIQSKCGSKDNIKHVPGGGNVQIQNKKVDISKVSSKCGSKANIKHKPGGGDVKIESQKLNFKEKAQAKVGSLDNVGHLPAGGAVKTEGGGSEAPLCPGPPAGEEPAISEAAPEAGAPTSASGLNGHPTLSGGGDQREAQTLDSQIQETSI
Sequence of UniProt O95819 (O95819 whole entry, looked up): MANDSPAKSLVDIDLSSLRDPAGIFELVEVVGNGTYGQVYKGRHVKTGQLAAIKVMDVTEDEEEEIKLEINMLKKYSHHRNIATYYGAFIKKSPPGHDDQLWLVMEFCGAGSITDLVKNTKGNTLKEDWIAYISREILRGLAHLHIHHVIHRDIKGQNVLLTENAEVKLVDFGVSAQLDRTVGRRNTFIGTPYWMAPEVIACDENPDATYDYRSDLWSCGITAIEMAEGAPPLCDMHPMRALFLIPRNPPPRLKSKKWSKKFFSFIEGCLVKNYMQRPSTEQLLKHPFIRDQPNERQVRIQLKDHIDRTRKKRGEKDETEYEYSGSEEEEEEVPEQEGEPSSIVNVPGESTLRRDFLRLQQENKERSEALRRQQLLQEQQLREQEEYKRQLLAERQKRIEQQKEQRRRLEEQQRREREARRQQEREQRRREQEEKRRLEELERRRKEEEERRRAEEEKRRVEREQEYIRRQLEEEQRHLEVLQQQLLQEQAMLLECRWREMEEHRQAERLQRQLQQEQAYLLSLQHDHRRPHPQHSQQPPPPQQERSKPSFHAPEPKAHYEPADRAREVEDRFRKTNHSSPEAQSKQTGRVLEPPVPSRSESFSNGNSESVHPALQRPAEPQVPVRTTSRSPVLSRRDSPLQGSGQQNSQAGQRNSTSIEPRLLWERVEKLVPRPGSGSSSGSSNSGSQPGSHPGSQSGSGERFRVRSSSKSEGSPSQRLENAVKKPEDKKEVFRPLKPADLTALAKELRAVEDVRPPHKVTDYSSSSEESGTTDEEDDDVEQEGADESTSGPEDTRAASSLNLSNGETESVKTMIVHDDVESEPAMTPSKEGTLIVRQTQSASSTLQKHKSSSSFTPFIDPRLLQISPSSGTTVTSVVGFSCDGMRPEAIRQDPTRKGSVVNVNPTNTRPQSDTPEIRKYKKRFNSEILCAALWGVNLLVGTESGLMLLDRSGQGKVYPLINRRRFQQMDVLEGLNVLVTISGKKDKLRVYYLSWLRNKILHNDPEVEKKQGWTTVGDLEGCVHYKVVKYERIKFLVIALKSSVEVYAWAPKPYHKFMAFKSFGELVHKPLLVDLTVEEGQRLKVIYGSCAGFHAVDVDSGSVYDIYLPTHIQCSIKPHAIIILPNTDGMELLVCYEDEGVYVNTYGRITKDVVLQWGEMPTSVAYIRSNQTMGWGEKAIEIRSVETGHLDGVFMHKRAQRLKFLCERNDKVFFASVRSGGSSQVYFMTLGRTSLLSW
Sequence of UniProt P27448 (P27448 whole entry, looked up): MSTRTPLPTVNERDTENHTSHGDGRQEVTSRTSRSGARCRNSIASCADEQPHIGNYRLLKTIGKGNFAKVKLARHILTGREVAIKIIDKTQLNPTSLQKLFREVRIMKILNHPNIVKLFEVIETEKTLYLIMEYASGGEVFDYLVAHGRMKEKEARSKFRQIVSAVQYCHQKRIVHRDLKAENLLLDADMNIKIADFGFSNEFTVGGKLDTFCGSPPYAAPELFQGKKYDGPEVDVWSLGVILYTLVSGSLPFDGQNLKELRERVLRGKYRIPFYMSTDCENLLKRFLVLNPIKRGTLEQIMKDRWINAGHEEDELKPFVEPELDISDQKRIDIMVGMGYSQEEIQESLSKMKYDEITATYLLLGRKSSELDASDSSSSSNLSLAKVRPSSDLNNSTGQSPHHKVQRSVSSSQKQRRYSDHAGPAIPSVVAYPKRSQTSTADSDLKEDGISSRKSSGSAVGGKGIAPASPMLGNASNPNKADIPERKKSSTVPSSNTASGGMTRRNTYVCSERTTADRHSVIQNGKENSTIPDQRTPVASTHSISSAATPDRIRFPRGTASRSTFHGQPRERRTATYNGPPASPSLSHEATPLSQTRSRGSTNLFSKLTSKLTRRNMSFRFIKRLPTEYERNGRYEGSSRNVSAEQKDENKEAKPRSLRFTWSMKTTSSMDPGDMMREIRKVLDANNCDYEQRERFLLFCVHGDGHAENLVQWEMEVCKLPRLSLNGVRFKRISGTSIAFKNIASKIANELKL
Sequence of UniProt A9UHW6 (A9UHW6 whole entry, looked up): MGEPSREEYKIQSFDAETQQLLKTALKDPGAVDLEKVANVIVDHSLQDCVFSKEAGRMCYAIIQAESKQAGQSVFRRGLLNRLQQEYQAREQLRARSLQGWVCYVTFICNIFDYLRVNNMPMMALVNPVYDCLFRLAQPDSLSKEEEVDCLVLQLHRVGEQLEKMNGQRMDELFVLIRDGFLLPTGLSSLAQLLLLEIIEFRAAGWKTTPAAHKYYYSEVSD
Sequence of UniProt Q9NSK0 (Q9NSK0 whole entry, looked up): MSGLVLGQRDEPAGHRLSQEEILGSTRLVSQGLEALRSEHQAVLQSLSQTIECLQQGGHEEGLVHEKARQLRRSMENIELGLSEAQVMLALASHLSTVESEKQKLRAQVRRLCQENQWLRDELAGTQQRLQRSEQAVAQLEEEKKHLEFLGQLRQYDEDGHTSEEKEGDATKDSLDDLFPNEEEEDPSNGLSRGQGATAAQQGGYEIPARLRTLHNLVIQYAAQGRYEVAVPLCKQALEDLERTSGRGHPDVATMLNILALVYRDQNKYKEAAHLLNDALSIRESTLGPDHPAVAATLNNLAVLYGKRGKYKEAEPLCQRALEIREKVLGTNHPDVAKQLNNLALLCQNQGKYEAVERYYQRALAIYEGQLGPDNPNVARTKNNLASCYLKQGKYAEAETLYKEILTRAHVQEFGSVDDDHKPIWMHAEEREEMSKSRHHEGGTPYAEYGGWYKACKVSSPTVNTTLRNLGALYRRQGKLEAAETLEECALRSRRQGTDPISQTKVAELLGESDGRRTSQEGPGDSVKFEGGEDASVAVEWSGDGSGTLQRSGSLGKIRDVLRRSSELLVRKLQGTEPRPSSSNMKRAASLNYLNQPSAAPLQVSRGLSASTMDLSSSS
Sequence of UniProt P14174 (P14174 whole entry, looked up): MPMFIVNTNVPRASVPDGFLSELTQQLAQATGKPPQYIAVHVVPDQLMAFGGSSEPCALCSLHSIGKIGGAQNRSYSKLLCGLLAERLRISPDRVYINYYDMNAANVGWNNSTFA
Sequence of UniProt Q9HD34 (Q9HD34 whole entry, looked up): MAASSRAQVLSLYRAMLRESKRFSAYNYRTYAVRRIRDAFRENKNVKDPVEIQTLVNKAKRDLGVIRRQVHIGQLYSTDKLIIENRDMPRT

Row | Target | log2 fold change (ibrutinib) | log2 fold change [1] | log2 fold change (ralimetinib) | log2 fold change [2] | log2 fold change [3] | log2 fold change [4] | log2 fold change [5] | log2 fold change [6] | log2 fold change [7] | log2 fold change [8]
1 | MBLAC2 (UniProt Q68D91) | 0.05 (inactive) | -0.005 (inactive) | 0.069 (inactive) | 0.003 (inactive) | 0.035 (inactive) | 0.04 (inactive) | 0.037 (inactive) | -0.013 (inactive) | -0.044 (inactive) | -0.019 (inactive)
2 | MED10 (UniProt Q9BTT4) | -0.029 (inactive) | -0.087 (inactive) | -0.015 (inactive) | -0.055 (inactive) | -0.019 (inactive) | -0.013 (inactive) | -0.025 (inactive) | 0.02 (inactive) | 0.074 (inactive) | 0.074 (inactive)
3 | MAP2K4 isoform 2 (UniProt P45985) | 0.051 (inactive) | 0.316 (inactive) | -0.029 (inactive) | -0.015 (inactive) | 0.042 (inactive) | -0.008 (inactive) | 0.006 (inactive) | -0.055 (inactive) | 0.033 (inactive) | -0.045 (inactive)
4 | LAP3 (UniProt P28838) | 0.043 (inactive) | -0.03 (inactive) | -0.05 (inactive) | -0.103 (inactive) | 0 (inactive) | -0.024 (inactive) | -0.042 (inactive) | 0.117 (inactive) | -0.009 (inactive) | -0.018 (inactive)
5 | MAST4 (UniProt O15021) | 0.019 (inactive) | 0.423 (active) | 0.04 (inactive) | 0.061 (inactive) | -0.032 (inactive) | -0.075 (inactive) | 0.032 (inactive) | -0.173 (inactive) | -0.023 (inactive) | 0.049 (inactive)
6 | KLC4 isoform 3 (UniProt Q9NSK0) | -0.007 (inactive) | 0.012 (inactive) | 0.008 (inactive) | -0.023 (inactive) | -0.024 (inactive) | -0.018 (inactive) | 0.009 (inactive) | 0.019 (inactive) | -0.001 (inactive) | 0.003 (inactive)
7 | MECR (UniProt Q9BV79) | 0.025 (inactive) | -0.029 (inactive) | -0.006 (inactive) | -0.049 (inactive) | 0.008 (inactive) | 0.008 (inactive) | 0.058 (inactive) | -0.006 (inactive) | 0.006 (inactive) | 0.011 (inactive)
8 | MAP4 (UniProt P27816) | 0.002 (inactive) | -0.005 (inactive) | -0.016 (inactive) | -0.002 (inactive) | 0.016 (inactive) | -0.023 (inactive) | -0.016 (inactive) | 0.006 (inactive) | -0.001 (inactive) | -0.008 (inactive)
9 | LIMS1 isoform 3 (UniProt P48059) | 0.003 (inactive) | 0.033 (inactive) | 0.003 (inactive) | 0.023 (inactive) | -0.036 (inactive) | -0.012 (inactive) | -0.01 (inactive) | 0.052 (inactive) | -0.023 (inactive) | -0.006 (inactive)
10 | MIF4GD isoform 3 (UniProt A9UHW6) | 0.108 (inactive) | -0.032 (inactive) | -0.04 (inactive) | -0.014 (inactive) | 0.016 (inactive) | -0.002 (inactive) | -0.049 (inactive) | 0 (inactive) | -0.04 (inactive) | -0.004 (inactive)
11 | METTL2A (UniProt Q96IZ6) | -0.006 (inactive) | 0.044 (inactive) | 0.048 (inactive) | 0.068 (inactive) | 0.018 (inactive) | 0.021 (inactive) | 0.038 (inactive) | -0.029 (inactive) | -0.025 (inactive) | 0.002 (inactive)
12 | MFF isoform 2 (UniProt Q9GZY8) | 0.007 (inactive) | -0.044 (inactive) | -0.03 (inactive) | -0.033 (inactive) | -0.052 (inactive) | 0 (inactive) | 0.004 (inactive) | 0.032 (inactive) | 0.022 (inactive) | -0.024 (inactive)
13 | LYSMD3 (UniProt Q7Z3D4) | 0.098 (inactive) | -0.072 (inactive) | 0.003 (inactive) | -0.046 (inactive) | -0.045 (inactive) | -0.099 (inactive) | -0.003 (inactive) | 0.034 (inactive) | 0.005 (inactive) | -0.01 (inactive)
14 | KIF14 (UniProt Q15058) | 0.086 (inactive) | 0.024 (inactive) | 0.002 (inactive) | 0.003 (inactive) | 0.017 (inactive) | 0.002 (inactive) | -0.011 (inactive) | 0.007 (inactive) | 0.041 (inactive) | -0.012 (inactive)
15 | MAPKAPK5 (UniProt Q8IW41) | -0.001 (inactive) | -0.008 (inactive) | -0.024 (inactive) | -0.012 (inactive) | 0 (inactive) | -0.057 (inactive) | -0.01 (inactive) | 0.034 (inactive) | 0.048 (inactive) | -0.066 (inactive)
16 | MPZL1 (UniProt O95297) | 0.01 (inactive) | -0.008 (inactive) | -0.01 (inactive) | 0.022 (inactive) | -0.035 (inactive) | -0.006 (inactive) | 0.003 (inactive) | 0.02 (inactive) | -0.035 (inactive) | -0.036 (inactive)
17 | MAPK14 isoform 2 (UniProt Q16539) | 0.03 (inactive) | 0.249 (inactive) | 0.97 (active) | -0.047 (inactive) | -0.003 (inactive) | 0.02 (inactive) | -0.027 (inactive) | 0.973 (active) | 0.419 (inactive) | 0.011 (inactive)
18 | LYRM4 (UniProt Q9HD34) | 0.015 (inactive) | 0.034 (inactive) | -0.036 (inactive) | -0.042 (inactive) | 0.017 (inactive) | 0.017 (inactive) | -0.027 (inactive) | 0.109 (inactive) | -0.034 (inactive) | -0.009 (inactive)
19 | MAP2K2 (UniProt P36507) | 0.239 (inactive) | 0.443 (active) | -0.052 (inactive) | 0.173 (inactive) | -0.007 (inactive) | -0.009 (inactive) | -0.033 (inactive) | -0.017 (inactive) | 0.013 (inactive) | -0.014 (inactive)
20 | MARK3 (UniProt P27448) | 0.03 (inactive) | -0.081 (inactive) | 0.028 (inactive) | -0.016 (inactive) | 0.041 (inactive) | 0.005 (inactive) | -0.009 (inactive) | 0.075 (inactive) | 0.016 (inactive) | 0 (inactive)
21 | KIF4B (UniProt Q2VIQ3) | 0.027 (inactive) | 0.005 (inactive) | 0.004 (inactive) | -0.03 (inactive) | 0.013 (inactive) | 0.04 (inactive) | -0.018 (inactive) | 0.01 (inactive) | 0.002 (inactive) | -0.036 (inactive)
22 | MIF (UniProt P14174) | 0.101 (inactive) | -0.057 (inactive) | -0.002 (inactive) | 0.01 (inactive) | 0.003 (inactive) | -0.095 (inactive) | 0.009 (inactive) | -0.004 (inactive) | -0.019 (inactive) | 0.049 (inactive)
23 | MLXIP (UniProt Q9HAP2) | 0.045 (inactive) | 0.007 (inactive) | -0.006 (inactive) | -0.035 (inactive) | 0.028 (inactive) | -0.033 (inactive) | -0.015 (inactive) | -0.015 (inactive) | -0.011 (inactive) | -0.015 (inactive)
24 | KIF15 (UniProt Q9NS87) | -0.017 (inactive) | 0.006 (inactive) | 0.008 (inactive) | -0.022 (inactive) | 0.01 (inactive) | 0.022 (inactive) | -0.027 (inactive) | 0.02 (inactive) | 0.036 (inactive) | -0.015 (inactive)
25 | MAP4 isoform 5 (UniProt P27816) | 0.172 (inactive) | 0.027 (inactive) | -0.1 (inactive) | -0.166 (inactive) | 0.03 (inactive) | 0.048 (inactive) | 0.019 (inactive) | 0.012 (inactive) | 0.082 (inactive) | 0.047 (inactive)
26 | KIF11 (UniProt P52732) | 0.005 (inactive) | -0.003 (inactive) | 0.029 (inactive) | 0.01 (inactive) | 0.007 (inactive) | 0.005 (inactive) | 0.01 (inactive) | -0.019 (inactive) | 0.014 (inactive) | 0.015 (inactive)
27 | MAP4K4 isoform 3 (UniProt O95819) | -0.052 (inactive) | -0.021 (inactive) | -0.065 (inactive) | -0.002 (inactive) | 0.046 (inactive) | 0.067 (inactive) | -0.042 (inactive) | -0.022 (inactive) | 0.062 (inactive) | -0.056 (inactive)
